# Tg IFNy HTS = T. gondii growth inhibition with IFN-gamma, primary screen, cell-based. hit rate 3.8% among 69,000. activity change, negative = inhibition, % (concentration not given with the values). Toxoplasma gondii growth in IFN-gamma-treated host cells; stronger effect = lower value. AID 1259416, 2018; in the data active means activity change below about -70%, passing the limit was not always enough;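 further: host cells are HeLa cells infected with Toxoplasma gondii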
# Active calls of the source: *; i = inactive. Only a selection was taken, and hits are over-represented in it overall.
SMILES,Tg IFNy HTS
CSc1ccc(C2c3[nH]c4ccccc4c3CCN2C(=O)CCC2CCCC2)cc1 (centres undefined),-122*
CCOC(=O)C1CCCN(C(=O)c2nc(-c3ccc(C)cc3)n3c2CCCCC3)C1 (centres undefined),223
CSc1cccc(NC(=O)N2CCC3(CC2)Nc2cc(F)ccc2-n2cccc23)c1,i
Cc1ccc(-c2nnc(-c3nc(NCc4ccc(F)cc4)c4ccccc4n3)o2)cc1,15
CSc1nc(N)nc(COc2ccccc2Cl)n1,47
COc1ccc(C(=O)NCc2ccco2)cc1OC,85
CC(=O)N[C@@H]1Cc2ccccc2[C@H]1NC(=O)c1cn[nH]n1,-4
O=c1c(-c2ccc(O)cc2)coc2cc(O)cc(O)c12,80
CC1=C(C(=O)OC2CCCCC2)C(c2ccc([N+](=O)[O-])cc2)C2=C(CC(C)(C)CC2=O)N1 (centres undefined),-68
COc1ccc(C(=O)Nc2ccc3nc(C)c(C)nc3c2)cc1OCc1ccccn1,11
CN1C(=O)CCc2cc(NC(=O)Cc3cccs3)ccc21,-46
COCc1cc(CN2CCCN(c3ccccc3)CC2)ccc1OC,11
CCc1ccc(S(=O)(=O)c2cnc(N3CCC(C(N)=O)(N4CCCCC4)CC3)nc2N)cc1,-78*
Cc1cc(C)cc(NC(=O)CN2C(=O)CCc3cc(S(=O)(=O)N4CCC(C)CC4)ccc32)c1,19
Cc1ccc(F)cc1-n1c(-c2ccn[nH]2)n[nH]c1=O,8
CCCCC(=O)O[C@H]1CC[C@H]2[C@@H]3CCc4cc(O)ccc4[C@H]3CC[C@]12C,-35
CCCN1C(=O)CCc2cc(NC(=O)c3cc(SC)ccc3Cl)ccc21,11
Cc1ccc(Cn2c(=O)c3nn(C)cc3n3c(=O)n(Cc4nc(-c5ccc(C)cc5)oc4C)nc23)cc1,15
CC1(C)C(=O)C=C[C@@]2(C)C1CC(=O)[C@]1(C)C2CC[C@@]2(C)[C@H](c3ccoc3)OC(=O)[C@H]3O[C@]321 (some centres undefined),25
Cc1ccccc1C(C(=O)N1CCCN(C)C2(CCN(C)CC2)C1)N(C)C (centres undefined),1
C[C@H]1[C@H](OC(=O)CCC(=O)O)O[C@@H]2O[C@@]3(C)CC[C@H]4[C@H](C)CC[C@@H]1[C@@]24OO3,-80*
Cc1nc(-c2cccc(F)c2)sc1CCNC(=O)C(=O)Nc1ccc(Cl)cc1,17
CNC(=O)c1cc(Oc2ccc(NC(=O)Nc3ccc(Cl)c(C(F)(F)F)c3)c(F)c2)ccn1,-81*
Cc1cccc(CCNc2cc(C)nc3ncnn23)c1,3
COc1ccc(-c2csc(C(N)=O)c2)cn1,-20
SMILES,Tg IFNy HTS
Cc1ccnc(NCCNc2nc(C(C)(C)C)nc3c2cnn3C)c1,-3
CC(C)Oc1ccc(-c2cnc3c(-c4ccnc5ccccc45)cnn3c2)cc1,-76*
Cc1cnc(C(=O)N2CCC3(CCCc4ccccc43)CC2)cn1,-17
COCCCNC(=O)Cn1c(=O)n(-c2cccc(OC)c2)c(=O)c2ccccc21,25
COc1ccc(CCNC(=O)N2CCCCC2CN2CCOCC2)cc1 (centres undefined),1
CSc1cccc(NC(=O)COc2nc(C)nc3ccccc23)c1,18
COc1ccc(-c2nc(CN(c3ccccc3)S(=O)(=O)c3cccs3)c(C)o2)cc1,-6
COc1cccc2c(=O)c3ccccc3oc12,39
CCOc1ccc(CNC(=O)c2ccc(-c3nc(CN4CCc5ccccc54)c(C)o3)cc2)cc1,10
Cc1oc2c(c1C(=O)Nc1cccc(OCCN3CCOCC3)c1)CCCC2,40
O=c1[nH]c2cc(Cl)c(Cl)cc2[nH]c1=O,-72*
CC[C@@H](C(=O)[C@@H](C)[C@@H](O)[C@H](C)[C@@H]1O[C@@H]([C@@H](CC)C(=O)O)CC[C@@H]1C)[C@H]1O[C@]2(C=C[C@@H](O)[C@]3(CC[C@@](C)(C4CC[C@](O)(CC)[C@H](C)O4)O3)O2)[C@H](C)C[C@@H]1C (some centres undefined),-81*
Oc1[nH]c2ccccc2c1N=Nc1nc(Nc2ccccc2)nc(N2CCOCC2)n1,-99*
CCCCOc1ccc(C(=O)NCCc2csc(-c3ccc(F)cc3)n2)cc1,-62
COc1ccc(-c2nc3c(s2)CN(S(=O)(=O)c2ccc(C(C)C)cc2)CC3)cc1,-16
CS(=O)(=O)N[C@@H]1CCN(C(=O)C2CC2)[C@H]1Cc1cccnc1,3
CCn1cc(-c2ccnc3[nH]c(-c4cccc(CN(C)C)c4)cc23)c(-c2ccc(NC(=O)N(C)C)cc2)n1,-82*
Cc1c(C)n(C(=O)CSc2nnc(-c3ccccc3)o2)c2ccccc12,6
O=C(c1cnc[nH]1)N1CCC2(CC(Oc3cccnc3)CO2)C1 (centres undefined),2
Cc1nc(OCC(=O)Nc2cc(Cl)ccc2C)c2ccccc2n1,-8
CCOC1CC2(CCN(C(=O)c3ccnnc3)CC2)C1,-2
Cc1nnc(CN(C)C(=O)c2cc(CN(C)Cc3ccccc3)on2)o1,-2
COc1cccc(NC(=O)Nc2ccc(-c3nc(-c4ccc(C)cc4C)co3)cc2)c1,2

# Screening data: PubChem, Broad Institute
